Inconclusive results are not listed. Active and inactive are the calls of the source. The call rests on the fitted dose curve; in most records, active means well fitted curve in the direction sought with a large enough effect; inconclusive means small, poorly fitted or top-dose-only effect, or another doubt; inactive means no such curve, though single readings can be large; an effect the other way counts as inactive or inconclusive. Peptide text beside a SMILES is read from it. * marks the point of attachment. Hexanoyl = CCCCCC(=O)*
Legend:
[1] = HEK293 18hr Apoptosis Induction qHTS against the NCATS CANVASS Library (AID 1347357)
Outline: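 Luminescent caspase-3/7 signal is measured in HEK293 cells exposed for 18 hours to an 11-point concentration series; doxorubicin serves as the plate control.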

[2] = HPAF-II 12hr Apoptosis Induction qHTS against the NCATS CANVASS Library (AID 1347358)
Outline: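 HPAF-II cells (500/well, DMEM + 10% FBS) were exposed to compounds for 12 hours at 37 degrees C. Caspase-3/7 activity was then read by Caspase-Glo 3/7 luminescence after 15 min at room temperature.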

[3] = HEK293 24hr Apoptosis Induction qHTS against the NCATS CANVASS Library (AID 1347359)
Outline: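 HEK293 cells, 500 per well, exposed to an 11-point compound series for 24 hours at 37 degrees C. Caspase 3/7 activity read by Caspase-Glo luminescence (DEVD substrate) after 15 min at room temperature.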

[4] = HPAF-II 18hr Apoptosis Induction qHTS against the NCATS CANVASS Library (AID 1347360)
Outline: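 Apoptosis was scored as caspase-3/7 activity in HPAF-II pancreatic cancer cells treated 18 hours with an 11-point concentration series.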

[5] = HEK293 12hr Apoptosis Induction qHTS against the NCATS CANVASS Library (AID 1347361)
Outline: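 Apoptosis in HEK293 was scored as caspase-3/7 luminescence following 12 h treatment with a compound concentration series in qHTS format.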

[6] = system: NAD(P)H diaphorase (Clostridium kluyveri); assay: Diaphorse counterscreen qHTS: Assay Interference Panel against the NCATS CANVASS Library (AID 1347362)
Outline: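 Clostridium kluyveri diaphorase in PBS + 0.01% Tween-20 preincubated 15 min with compounds. Resazurin and NADH then added for 5 min at room temperature in the dark; resorufin fluorescence read (ex 525, em 598).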

[7] = biological target: Luciferin 4-monooxygenase (Photinus pyralis) (UniProt P08659); assay: Firefly luciferase counterscreen qHTS: Assay Interference Panel against the NCATS CANVASS Library (AID 1347363); further: series mostly up to about 57 µM
Outline: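 Purified P. pyralis luciferase (0.04 ug/mL, 4x reagent) added to Tris-acetate buffer with 0.013 mM D-luciferin, 0.013 mM ATP and 13.3 mM Mg-acetate; compounds preincubated 15 min, then luminescence read after 5 min, RT.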

[8] = KB-3-1 Cancer Cell Toxicity qHTS against the NCATS CANVASS Library (AID 1347366); further: nearly all actives have a fitted effect of over 75% in size; further: potency means the concentration at half of the fitted maximal effect
Outline: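 Seed KB-3-1 cells at 500/well in DMEM with 10% FBS, add compounds, incubate 72 hr at 37C and 5% CO2, then add CellTiter-Glo and read luminescence after 10 minutes.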

[9] = qHTS for ATAD5 Agonist screened against the NCATS CANVASS Library (AID 1347367);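 further: luciferase reporter driven by ATAD5 which rises upon DNA damage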
Outline: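 Step one plated reporter cells and let them acclimate 5hr. Step two pinned compounds with MMS as positive and 0.46% DMSO as negative control. After 16hr incubation, fluorescence viability then luminescence were read.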

[10] = qHTS for ATAD5 Antagonist screened against the NCATS CANVASS Library (AID 1347370); further: nearly all actives have a fitted effect of over 65% in size; further: potency means the concentration at half of the fitted maximal effect
Outline: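 HEK293T cells with a stably integrated ATAD5-controlled luciferase reporter were exposed to compounds (11-pt) alongside 10 uM 5-fluorouridine as ATAD5 stabilizer for 16hr at 37C. Viability was read by CellTiter-Fluor fluorescence, then ATAD5 by luminescence.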

[11] = biological target: Nuclear receptor subfamily 1 group I member 3 (Homo sapiens) (UniProt Q14994); assay: qHTS for Constitutive Androstane Receptor (CAR) Antagonist screened against the NCATS CANVASS Library (AID 1347372); further: potency means the concentration at half of the fitted maximal effect
Outline: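 HepG2 cells stably carrying hCAR and CYP2B6-2.2kb luciferase reporter, 2500 cells/well, compound with 50 nM CITCO agonist for 24hr at 37C. ONE-Glo luminescence measured CAR activity; CellTiter-Fluor read viability.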

[12] = biological target: Nuclear receptor subfamily 1 group I member 3 (Homo sapiens) (UniProt Q14994); assay: qHTS for Constitutive Androstane Receptor (CAR) Agonist screened against the NCATS CANVASS Library (AID 1347373);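 further: every well also contained 1.5 µM PK11195 alongside the test compound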
Outline: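 HepG2 cells stably expressing hCAR and a CYP2B6-2.2kb luciferase reporter were treated for 24hr at 37C with compounds (11-point qHTS) in the presence of 1.5uM PK11195. Reporter activation was read by ONE-Glo luminescence.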

[13] = qHTS for Hypoxia signaling pathway (HIF-1) agonists against the NCATS CANVASS Library (AID 1347375)
Outline: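 HRE-bla ME-180 cells (beta-lactamase reporter under hypoxia responsive element) in 0.5% dialyzed FBS medium, 5 h at 37C, then compound 17 h, 11-point qHTS series. CCF4-AM FRET substrate 2 h RT; 460/530 nm emission read.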

[14] = 10-beta competent E. coli microbial cell viability qHTS against the NCATS CANVASS Library (AID 1347376); further: series mostly up to about 46 µM
Outline: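 10-beta competent E. coli (0.9 OD culture diluted to 0.2 OD) exposed to compounds in an 11-point qHTS series, incubated overnight at 37C, 5% CO2. Viability read as ATP by BacTiter-Glo luminescence after 20 min at room temperature.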

[15] = qHTS for Inflammasome Signaling Inhibitors: IL-1-beta AlphaLISA screen against the NCATS CANVASS Library (AID 1347379);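 further: human THP-1 cells primed with LPS then triggered with ATP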;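 on Potency: secreted IL-1B measured as AlphaLISA emission at 615 nm; potency means the concentration at half of the fitted maximal effect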
Outline: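 Human THP-1 cells were pretreated 1 hr at 37 °C with compounds (up to 57.5 uM final), then stimulated with LPS (250 ng/mL final) and ATP (1.25 mM final). Secreted IL-1B was read by AlphaLISA after 16 hr.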

[16] = Inflammasome Signaling qHTS Counterscreen: IL-1-beta AlphaLISA counterscreen against the NCATS CANVASS Library (AID 1347381);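 further: cell-free check with purified IL-1β in medium and no THP-1 cells; series mostly up to about 57 µM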
Outline: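 To flag interference with the AlphaLISA read-out, a known amount of purified IL-1-beta (4 pg) replaced cell supernatant. Detection used anti-IL-1-beta acceptor beads, biotinylated antibody and streptavidin donor beads at room temperature.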

[17] = Cytotoxicity qHTS for assessment of Hepg2 cells membrane integrity screened against the NCATS CANVASS Library (AID 1347387)
Outline: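 HepG2 cells (2000/well) attached overnight at 37C, then received compounds in an 11-point series at 0.59 nM - 46 uM final for 5 hr. LDH release was detected fluorometrically (ex 560/em 590 nm) with CytoTox-ONE reagent after 10 min at room temperature.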

[18] = qHTS for activators of dead-cell proteases activity screened against the NCATS CANVASS Library (AID 1347392);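 further: luminescence from protease leaking out of membrane-damaged cells cleaving impermeant substrate; rising signal means more cytotoxicity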
Outline: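 HepG2 cells, 2000/well, attached 18 h at 37C, then exposed to compounds (11-point qHTS) for 5 h. Dead-cell protease release read as luminescence from cell-impermeant AAF-aminoluciferin substrate after 15 min at room temperature.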

[19] = Viability qHTS for inhibitors of the SERCaMP assay screened against the NCATS CANVASS Library (AID 1347400); further: nearly all actives have a fitted effect of over 70% in size; further: potency means the concentration at half of the fitted maximal effect
Outline: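 SH-SY5Y-GLuc SERCaMP MJH297-derived cells (1000 cells/well) were pre-incubated 4 h at 37C, then exposed to compounds for 48 h. Viability was read as CellTiter-Glo luminescence; bortezomib served as positive control.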

[20] = J3T Cancer Cell Toxicity qHTS against the NCATS CANVASS Library (AID 1347371)
Outline: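 J3T dog glioma cells (500 cells/well) were exposed to compounds in an 11-point series for 72 hr at 37C, 5% CO2. Cytotoxicity was read as ATP content by CellTiterGlo luminescence.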

Measured: Potency

Sequence of Luciferin 4-monooxygenase (Photinus pyralis) (P08659 whole entry, looked up): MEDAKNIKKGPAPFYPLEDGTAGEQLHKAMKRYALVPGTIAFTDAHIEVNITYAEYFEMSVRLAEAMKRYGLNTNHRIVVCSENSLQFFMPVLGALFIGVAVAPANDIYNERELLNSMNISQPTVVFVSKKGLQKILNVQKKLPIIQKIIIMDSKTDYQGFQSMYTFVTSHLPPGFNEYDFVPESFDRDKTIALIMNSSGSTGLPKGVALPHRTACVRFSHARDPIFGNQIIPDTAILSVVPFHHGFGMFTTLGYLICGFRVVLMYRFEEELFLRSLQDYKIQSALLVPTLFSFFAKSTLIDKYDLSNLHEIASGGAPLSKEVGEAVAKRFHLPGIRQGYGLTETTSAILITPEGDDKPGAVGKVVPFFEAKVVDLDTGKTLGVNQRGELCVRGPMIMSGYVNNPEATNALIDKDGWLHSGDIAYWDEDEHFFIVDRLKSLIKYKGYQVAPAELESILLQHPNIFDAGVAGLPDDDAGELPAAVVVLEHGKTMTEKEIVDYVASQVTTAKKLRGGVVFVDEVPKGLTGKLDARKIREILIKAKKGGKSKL
Sequence of Nuclear receptor subfamily 1 group I member 3 (Homo sapiens) (Q14994 whole entry, looked up): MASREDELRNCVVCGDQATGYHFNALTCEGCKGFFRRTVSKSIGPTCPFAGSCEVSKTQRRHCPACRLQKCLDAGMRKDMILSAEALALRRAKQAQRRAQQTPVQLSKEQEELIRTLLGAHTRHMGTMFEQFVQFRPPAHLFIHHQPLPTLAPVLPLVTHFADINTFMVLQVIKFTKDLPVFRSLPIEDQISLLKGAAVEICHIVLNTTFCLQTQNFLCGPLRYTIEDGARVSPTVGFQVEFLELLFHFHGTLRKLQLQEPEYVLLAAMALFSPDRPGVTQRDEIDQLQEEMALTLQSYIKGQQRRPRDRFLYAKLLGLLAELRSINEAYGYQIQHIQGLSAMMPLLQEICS

C/C(=C\[C@H](C)C(=O)CCCC1CC(=O)NC(=O)C1)[C@@H]1OC(=O)/C=C/CC/C=C/[C@H](O)[C@@H](O)[C@@H]1C
active: [8] 6.62 µM | [10] 2.63 µM | [11] 3.31 µM | [15] 6.11 µM | [19] 3.81 µM
inactive: [1] | [2] | [3] | [4] | [5] | [6] | [7] | [9] | [12] | [13] | [14] | [16] | [17] | [18]

CCC(=O)N[C@@H](C[C@H](C)C(Cl)(Cl)Cl)C(=O)N1C(=O)C=C(OC)[C@@H]1C[C@H](C)CCl
active: [11] 10.5 µM
inactive: [1] | [3] | [4] | [5] | [6] | [7] | [8] | [9] | [10] | [20] | [12] | [14] | [15] | [16] | [17] | [19]

Oc1ccc(C2Oc3cc(O)c4c(c3[C@@H]2c2cc(O)cc(O)c2)[C@H]2C(c3ccc(O)cc3)c3c(O)cc5c(c3[C@H]2C4c2ccc(O)cc2)[C@H](c2cc(O)cc(O)c2)C(c2ccc(O)cc2)O5)cc1 (stereo not given in full)
active: [8] 13.2 µM
inactive: [1] | [2] | [3] | [4] | [5] | [6] | [7] | [9] | [10] | [20] | [11] | [12] | [13] | [14] | [15] | [16] | [17] | [18] | [19]

CO[C@H]1/C=C/CCCCC(=O)O[C@@H](/C(C)=C/[C@H](C)C(=O)C[C@H](O)CC2CC(=O)NC(=O)C2)[C@@H](C)C1
active: [10] 20.9 µM
inactive: [1] | [2] | [3] | [4] | [5] | [6] | [7] | [9] | [12] | [13] | [14] | [15] | [16] | [17] | [18]

COc1cc([C@@H]2c3cc4c(cc3C[C@@]3(O[C@@H]5O[C@H](CO)[C@@H](O)[C@H](O)[C@H]5O)COC(=O)[C@H]23)OCO4)cc(OC)c1OC
inactive: [1] | [2] | [3] | [4] | [5] | [6] | [7] | [9] | [10] | [12] | [13] | [14] | [15] | [16] | [17] | [18]
active: [8] 0.0372 µM | [11] 0.066 µM | [19] 0.048 µM

C=C1C[C@]23C=CC(=O)[C@@](C)(CCCC(C)C(=O)N[C@@H](CO)C(=O)O)[C@@H]2C[C@@H]1CC3 (stereo not given in full)
inactive: [1] | [2] | [3] | [4] | [5] | [6] | [7] | [8] | [9] | [10] | [20] | [11] | [12] | [13] | [14] | [15] | [16] | [17] | [18] | [19]

[C-]#[N+][C@@]12C(=O)[C@@H]3[C@@H](O[C@@]4(C(=O)N(C)c5cccc1c54)C3(C)C)C(=O)[C@@]2(C)C=C
inactive: [1] | [2] | [3] | [4] | [5] | [6] | [7] | [8] | [9] | [10] | [20] | [11] | [12] | [13] | [14] | [15] | [16] | [17] | [18] | [19]

CN1CC[C@]23c4ccccc4N[C@H]1[C@]21CCN(C)[C@H]3Nc2ccccc21
inactive: [1] | [2] | [3] | [4] | [5] | [6] | [7] | [8] | [9] | [10] | [20] | [11] | [12] | [14] | [15] | [16] | [17] | [18] | [19]

CCCCCC(=O)N[C@@H](CC(C)C)C(=O)N[C@H](C=O)CCC(=O)O (Hexanoyl-Leu-Glu-aldehyde)
inactive: [1] | [2] | [3] | [4] | [5] | [6] | [7] | [8] | [9] | [10] | [20] | [11] | [12] | [13] | [14] | [15] | [16] | [17] | [18] | [19]

COC(=O)[C@]1([C@H]2CCC(=O)O2)CC(=O)c2c(O)cc(C)cc2O1
inactive: [1] | [2] | [3] | [4] | [5] | [6] | [7] | [8] | [9] | [10] | [20] | [11] | [12] | [13] | [14] | [15] | [16] | [17] | [18] | [19]

C[C@@]1(CCC(=O)Nc2c(O)ccc(C(=O)O)c2O)C(=O)C=C[C@]23C[C@H]4C[C@H](O[C@@]4(C)C2)C31 (stereo not given in full)
inactive: [1] | [2] | [3] | [4] | [5] | [6] | [7] | [8] | [9] | [10] | [20] | [11] | [12] | [13] | [14] | [15] | [16] | [17] | [18] | [19]

COC(=O)[C@@]12Oc3cccc(O)c3C(O)=C1C(=O)C[C@H](C)[C@H]2O
inactive: [1] | [2] | [3] | [4] | [5] | [6] | [7] | [8] | [9] | [10] | [20] | [11] | [12] | [13] | [14] | [15] | [16] | [17] | [18] | [19]
